For this assay, the system named is firefly luciferase (FLuc). The assay is described as follows: residual bioluminescent signal relative to negative (DMSO) control; higher = less interference (more residual luciferase signal). The procedure: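 Purified luciferase (FLuc 10 nM + 10 uM D-luciferin; NLuc 10 pM + 10 uM furimazine; RLuc 50 pM + 2 uM coelenterazine) in 384-well plates; metal salt pre-incubated with enzyme 10 min at RT, substrate added and luminescence read after 10 min. Signal normalised to plate DMSO negative control (% N_VALUE = x/mean neg *100); triplicate wells at 0.01, 1 and 5 mM salt.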

[1] abbreviates: metal salt concentration 0.01 mM, HEPES conditions (100 mM HEPES, 5 mM MgSO4, 10 uM ATP, pH 7.5).
[2] abbreviates: metal salt concentration 0.01 mM, screening conditions (0.5 mM Tris, 50 mM glycine, 0.5 mM EDTA, 5 mM MgSO4, 10 uM ATP, pH 7.6).
[3] abbreviates: metal salt concentration 1 mM, HEPES conditions (100 mM HEPES, 5 mM MgSO4, 10 uM ATP, pH 7.5).
The mark [4] stands for this setting: metal salt concentration 1 mM, screening conditions (0.5 mM Tris, 50 mM glycine, 0.5 mM EDTA, 5 mM MgSO4, 10 uM ATP, pH 7.6).
Where [5] appears, read: metal salt concentration 5 mM, HEPES conditions (100 mM HEPES, 5 mM MgSO4, 10 uM ATP, pH 7.5).
Setting [6] is: metal salt concentration 5 mM, screening conditions (0.5 mM Tris, 50 mM glycine, 0.5 mM EDTA, 5 mM MgSO4, 10 uM ATP, pH 7.6).

± gives the standard deviation of the averaged measurements.

As to `O=[N+]([O-])[O-].O=[N+]([O-])[O-].O=[N+]([O-])[O-].[Al+3]` [aluminium nitrate], the residual bioluminescent signal came out at 78.9 ± 7.9% under setting [1]; 75.8 ± 6% under setting [2]; 0.679 ± 0.47% under setting [3]; 0.343 ± 0.17% under setting [4]; 0.543 ± 0.23% under setting [5]; 90.5 ± 5.5% under setting [6].
With `O=[N+]([O-])[O-].O=[N+]([O-])[O-].[Pb+2]` [lead(II) nitrate], the residual bioluminescent signal runs as follows: under setting [1], 3.12 ± 1.6%; under setting [2], 93.3 ± 4.7%; under setting [3], 0.814 ± 0.41%; under setting [4], 0.685 ± 0.48%; under setting [5], 0.95 ± 0.23%; under setting [6], 0.343 ± 0.17%.
`O=[N+]([O-])[O-].O=[N+]([O-])[O-].[Zn+2]` [zinc nitrate]: the residual bioluminescent signal runs as follows: under setting [1], 3.8 ± 1.2%; under setting [2], 81.5 ± 7.4%; under setting [3], 1.49 ± 0.85%; under setting [4], 0.817 ± 0.28%; under setting [5], 1.09 ± 0.85%; under setting [6], 0.316 ± 0.079%.
Turning to `O=[N+]([O-])[O-].[K+]` [potassium nitrate], the residual bioluminescent signal by setting is: under setting [1], 111 ± 4.3%; under setting [2], 100.2 ± 0.6%; under setting [3], 116 ± 12%; under setting [4], 98.6 ± 7%; under setting [5], 86.1 ± 12%; under setting [6], 65.5 ± 7.8%.
For the molecule `O=[N+]([O-])[O-].O=[N+]([O-])[O-].[Ni+2]` [nickel(II) nitrate], the residual bioluminescent signal was 64.7 ± 8.8% under setting [1]; 71.2 ± 7.5% under setting [2]; 2.31 ± 1.6% under setting [3]; 0.501 ± 0.33% under setting [4]; 0.814 ± 0.41% under setting [5]; 0.58 ± 0.091% under setting [6].
Regarding `O=[N+]([O-])[O-].[Na+]` [sodium nitrate], the residual bioluminescent signal came out at 90 ± 7.6% under setting [1]; 79.1 ± 6.3% under setting [2]; 72.4 ± 18% under setting [3]; 71.7 ± 2.9% under setting [4]; 60 ± 13% under setting [5]; 50 ± 4.3% under setting [6].
As for `O=[N+]([O-])[O-].O=[N+]([O-])[O-].O=[N+]([O-])[O-].[Ga+3]` [gallium(III) nitrate], the residual bioluminescent signal reads like this: under setting [1], 86.3 ± 16%; under setting [2], 3.77 ± 5%; under setting [3], 72.6 ± 17%; under setting [4], 0.264 ± 0.091%; under setting [5], 0.679 ± 0.47%; under setting [6], 0.474 ± 0.48%.

For the origin of these results see the supplement of paper PMC11628255, “Interference of metal ions on the bioluminescent signal of firefly, Renilla, and NanoLuc luciferases in high-throughput screening assays” (Frontiers in Chemistry, 2024).
